In PubChem BioAssay (NCI):
Compounds without any hit were thinned out: in the full panel of roughly 83,000, 20% have a hit.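 Values shown are percent growth following 48 h exposure of cells in 96-well plates to a single concentration of compound; below 10 was considered active.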 Unmarked numbers belong to inactive results. Calls of active or inactive are those of the source.

system: MDA-MB-435 melanoma; assay: NCI-60 one-dose screen, 48 h (100 = growth as untreated, 0 = no growth, -100 = all killed); settings: 10 µM
Protocol: Growth inhibition of the MDA-MB-435 human Melanoma tumor cell line is measured as a screen for anti-cancer activity. Cells are grown in 96 well plates and exposed to the test compound for 48 hours. Compounds are tested at a single concentration, which is 10^-5 M for most compounds. The reported endpoint is percent growth (GI% or GIPRCNT), where numbers from 0 - 100% represent growth inhibition, and numbers from -100% - 0 represent cell death. For example, a value of 40 represents 60% growth inhibition. A value of 0 means no net growth occurred over the course of the experiment. A value of -40 indicates 40% of cells at the beginning of the experiment died by the end of the experiment. A value of -100 means all cells are dead at the end of the experiment.
NCI-60 Human Tumor Cell Lines Screen was performed using the standard one-dose NCI protocol, which is described in more detail at https://dtp.cancer.gov/discovery_development/nci-60/default.htm.
Compounds with GIPRCNT values below 10 were considered active. Activity score was based on GIPRCNT using the following formula: […]
Score is 0 for GIPRCNT values of 100 or above, 50 for GIPRCNT values of 0, and 100 for GIPRCNT values of -100.

Question: How did the growth turn out when `COc1cc(Cl)cc(-c2nn(-c3cccc(NC(=O)c4ccc(Cl)c(Cl)c4)c3)cc2-c2ccncc2)c1` was run?
Answer: 80.7%

Question: For `CC(=O)N1N=C(c2ccc(Cl)cc2)CC1c1sc(Cl)nc1Cl` (stereo not given), which growth is on record?
Answer: 89.2%

Question: Which growth does the source give for `N#Cc1cccc(OCc2nc(N)nc(N)c2-c2ccc(Cl)c(Cl)c2)c1` here?
Answer: 21.3%

Question: `C[C@]12CC[C@@H]3c4ccc(O)cc4C[C@@H](O)[C@H]3[C@@H]1CC[C@@H]2O` was tested. Which growth did it give?
Answer: 95.8%

Question: `CCCCCCCCCCCCCC[n+]1ccc(C(N)=O)cc1` was tested. Which growth did it give?
Answer: 8.53% (active)

Question: For `CC[C@H](C)C(=O)O[C@H]1CCC=C2C=C[C@H](C)C(CCC3C[C@@H](O)CC(=O)O3)[C@H]21` (stereo not given in full), which growth is on record?
Answer: 84.4%

Question: With `COc1cc(Cl)cc(-c2nn(-c3cccc(NC(=O)Nc4ccc(Cl)c(C(F)(F)F)c4)c3)cc2-c2ccncc2)c1` as the compound, how does the growth read?
Answer: -16.8% (active)

Question: `CC/C(C)=C(\C)C(=O)O` was tested. Which growth did it give?
Answer: 99.1%

Question: With `CN(C)CC(O)c1ccc2cc(Br)c3ccccc3c2c1` (stereo not given) as the compound, how does the growth read?
Answer: 42.4%

Question: Which growth does the source give for `COc1ccc(S(=O)(=O)NCCCNc2nccc(-c3c(-c4ccc(F)cc4)nc4sccn34)n2)cc1` here?
Answer: 27.9%

Question: For `O=C1Nc2ccc(Cl)cc2/C1=C\c1c(-c2ccc(Cl)cc2)nc2sc(C3CC3)nn12`, which growth is on record?
Answer: 77%

Question: Which growth does the source give for `N=c1nc(N)ncn1-c1ccccc1` here?
Answer: 107%

Question: With `N#CCCN(NC(=O)OCc1ccccc1)C(=O)OCc1ccccc1` as the compound, how does the growth read?
Answer: 105%

Question: How did the growth turn out when `Cn1c(N)c(N=Nc2ccc(S(=O)(=O)Nc3nccs3)cc2)c(=O)n(C)c1=O` was run?
Answer: 101%

Question: Which growth does the source give for `c1ccc([I+]c2ccccc2)cc1` here?
Answer: 68.9%

Question: `O=C(Nc1nc(-c2ccccc2Cl)cs1)c1cc(-c2ccc(Cl)cc2)nc2ccc(Cl)cc12` was tested. Which growth did it give?
Answer: -46.9% (active)

Question: `Nc1ccccc1NC(=O)CCCCC(=O)Nc1ccc2c(c1)/C(=C/c1ccc[nH]1)C(=O)N2` was tested. Which growth did it give?
Answer: 68.8%

Question: With `COc1cc(NC(=O)CCSc2nc3ccc(C)cc3c(=O)n2Cc2ccccc2)cc(OC)c1OC` as the compound, how does the growth read?
Answer: 92.1%

Question: Which growth does the source give for `COc1cc(-c2cc(C(=O)N3CCN(C(=O)c4ccccc4NCc4cccs4)CC3)nc3cc(-c4ccccc4)nn23)cc(OC)c1OC` here?
Answer: 6.28% (active)

Question: With `CCN(CC)CCNC(=O)c1ccc(NC(C)=O)cc1` as the compound, how does the growth read?
Answer: 101%

Question: `COc1cc(/C=N/NC(=O)c2ccccc2Nc2cccc(C(F)(F)F)c2)cc(OC)c1OC` was tested. Which growth did it give?
Answer: -34% (active)

Question: For `CCN(CC)CCC(CNc1c(C)cnc2cc(Cl)ccc12)c1ccc(Cl)cc1` (stereo not given), which growth is on record?
Answer: -7.89% (active)

Question: With `O=C1/C(=C\c2ccccc2)CN(C(=O)c2ccccc2)C/C1=C\c1ccccc1` as the compound, how does the growth read?
Answer: -49.6% (active)

Question: Which growth does the source give for `Cc1ncc(-c2ccoc2)c(NC2CCCCCC2)n1` here?
Answer: 110%

Question: `O=C1/C(=C/c2ccc([N+](=O)[O-])s2)Oc2ccccc21` was tested. Which growth did it give?
Answer: -58.1% (active)

Question: With `COc1ccc(NC(=O)CSc2nc3ccccc3c(=O)n2CCc2ccccc2)cc1` as the compound, how does the growth read?
Answer: 90.5%

Question: How did the growth turn out when `C[C@@H]1C=C2C(=O)O[C@@H]3CC[C@H](C1)[C@]23O` was run?
Answer: 57.7%

Question: Which growth does the source give for `COc1ccc2nc3ccccc3c(NCCNCC(C)O)c2c1` (stereo not given) here?
Answer: 1.44% (active)

Question: With `CC(=O)n1c(-c2ccc(Cl)c(Cl)c2)cn(-c2ccc(Cl)cc2)c1=O` as the compound, how does the growth read?
Answer: 32%

Question: For `COc1cc2cc3c(nc2cc1OC)CCN3Cc1ccc(NC(=O)Nc2ccc(F)cc2F)cc1`, which growth is on record?
Answer: 89%

Question: `Nc1nc(-c2ccccc2Cl)cc(-c2ccc(Cl)cc2Cl)n1` was tested. Which growth did it give?
Answer: 0.0733% (active)

Question: With `COc1ccc(C2CC(c3ccc(N(C)C)cc3)=NN2c2ccc(S(N)(=O)=O)cc2)cc1` (stereo not given) as the compound, how does the growth read?
Answer: 36.9%

Question: For `O=c1c2ccccc2nc(SCCN2CCCCC2)n1CCc1ccccc1`, which growth is on record?
Answer: 95.9%

Question: `COc1cc2c(cc1OCCCN1CCN(c3ncnc4ccccc34)CC1)N=CC1CCCN1C2=O` (stereo not given) was tested. Which growth did it give?
Answer: -67.8% (active)

Question: For `CO/N=C(/C(=O)NC1C(=O)N2C(C(=O)O)=C(COC(N)=O)CSC12)c1ccco1` (stereo not given), which growth is on record?
Answer: 104%

Question: `CSc1nn(-c2ccccc2)c2ncnc(Oc3ccc(C)cc3)c12` was tested. Which growth did it give?
Answer: 102%

Question: `CC(C)=CCc1ccc(O)c(=O)cc1C(C)C` was tested. Which growth did it give?
Answer: 30.7%

Question: Which growth does the source give for `COc1cc2c(cc1OCCCCCCN1CCN(CC(=O)Nc3ccc(Cl)cc3C(=O)c3ccccc3Cl)CC1)N=CC1CCCN1C2=O` (stereo not given) here?
Answer: -81.2% (active)

Question: How did the growth turn out when `Cc1nc2ccccc2c(N)c1-c1cc(C)c2c(C)nc3ccccc3c2n1` was run?
Answer: 69.4%

Question: For `CC(C)C[C@H](NC(=O)[C@H](Cc1cccc2ccccc12)NS(=O)(=O)c1cccc2cccnc12)B(O)O`, which growth is on record?
Answer: -52.2% (active)
